# Data from PubChem BioAssay (Tox21).
# Values without a mark were called inactive. Results filed as inconclusive are left out. The source made the active and inactive calls. Unless noted, the call rests on the fitted dose curve.
# System: not listed separately
# Assay: Nuclear factor erythroid 2-related factor 2/antioxidant responsive element (Nrf2/ARE) small molecule agonists: luciferase reporter gene qHTS assay in human keratinocytes (AID 1919969); further: nearly all actives have a fitted effect of over 35% in size; further: potency means the concentration at half of the fitted maximal effect
# Details: KeratinoSens HaCaT ARE-luciferase, luminescence, 24 h; series mostly up to 92.4 µM; activity, positive = activation: at the top concentration
# On the % scale 0 is the no-effect control and ±100 the full control effect.
SMILES,"activity, positive = activation",Potency
[O-][n+]1cccc(CO)c1,1.19% [at 42.5 µM],
CC1OCCC1=O (stereo not drawn),-6.51%,
CC(C)=CCC/C(C)=C/CC/C(C)=C/CO,,68.6 µM (active)
O=[N+]([O-])c1cc(Cl)c(Cl)c(Cl)c1Cl,,48.4 µM (active)
COCCOCC(OC)OC,-7.12% [at 42.5 µM],
ClC(Cl)(Br)Br,-0.499%,
N[C@H]1CN(c2c(F)cc3c(=O)c(C(=O)O)cn(C4C[C@H]4F)c3c2Cl)CC12CC2 (stereo partly drawn),-9.83% [at 42.5 µM],
CCC(=O)c1cccc(Cl)c1,0.144%,
CC(C)(C)NC[C@H](O)COc1cccc2c1CCCC2=O,-2.88% [at 42.5 µM],
CN(C)CCOC1=Cc2ccccc2Sc2ccc(Cl)cc21,-1.07% [at 42.5 µM],
COc1cc2nc(Cl)nc(N)c2cc1OC,-1.82% [at 42.5 µM],
O=C1CCCc2c(O)cccc21,-4.2% [at 42.5 µM],
C=CC(=O)O,5.3% [at 42.5 µM],
Cc1c(C)c2c(c(C)c1O)CC[C@@](C)(CCC[C@H](C)CCC[C@H](C)CCCC(C)C)O2,6.45%,
OC[C@@H](O)C(O)[C@@H](O)CO (stereo partly drawn),1.12%,
C[C@H](CCC(=O)O)[C@H]1CC[C@H]2[C@@H]3[C@H](O)C[C@@H]4C[C@H](O)CC[C@]4(C)[C@H]3C[C@H](O)[C@]12C,3.26% [at 42.5 µM],
Cc1ccco1,12.4%,
CN(C)c1ccc(C(c2ccccc2)c2ccc(N(C)C)cc2)cc1,15.4%,
CCCCOC(=O)C(C)Oc1ccc(Oc2ccc(C(F)(F)F)cn2)cc1 (stereo not drawn),-12.2%,

# Target: KiSS-1 receptor (Homo sapiens) (UniProt Q969F8)
# Assay: Human kisspeptin (KISS1R) small molecule agonists, calcium flux assay in KISS1R-HEK293 cells (AID 1920064; active means well fitted activation curve with a large enough effect in the repeat runs)
# Details: KISS1R-HEK293, calcium flux fluorescence, agonist; series mostly up to 76.8 µM; activation: at the top concentration
# In short: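 After overnight (18 h) culture at 37 C/5% CO2, human KISS1R-HEK293 cells received calcium dye for 1 h, then test compound; emission at 540 nm (excitation 480 nm) was tracked for 3 min.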
# KiSS-1 receptor (Homo sapiens), sequence (Q969F8 whole entry, looked up): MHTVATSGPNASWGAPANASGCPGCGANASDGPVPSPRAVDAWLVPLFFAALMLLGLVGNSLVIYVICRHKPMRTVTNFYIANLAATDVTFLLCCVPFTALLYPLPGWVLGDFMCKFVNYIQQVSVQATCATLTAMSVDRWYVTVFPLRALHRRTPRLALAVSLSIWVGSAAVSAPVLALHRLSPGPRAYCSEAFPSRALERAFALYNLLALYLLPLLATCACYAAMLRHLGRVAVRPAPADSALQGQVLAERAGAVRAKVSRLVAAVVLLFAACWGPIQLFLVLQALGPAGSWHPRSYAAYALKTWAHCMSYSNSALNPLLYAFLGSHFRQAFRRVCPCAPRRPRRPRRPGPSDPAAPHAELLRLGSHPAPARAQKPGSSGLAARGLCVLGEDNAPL
row,SMILES,activation
1,CC(=O)c1ccc(Cl)c(Cl)c1Cl,3.19%
2,CCCCCCCCOC(C)=O,-0.326%
3,O=C(Nc1ccc2c(O)c(N=Nc3ccc(N=Nc4ccc(S(=O)(=O)O)cc4)cc3)c(S(=O)(=O)O)cc2c1)c1ccccc1,2.48%
4,CC(C)(C)C(=O)/C=C/c1ccc(Cl)cc1,1.02%
5,OCC(O)[C@@H](O)[C@H](O)[C@H](O)CO[C@H]1O[C@H](CO)[C@@H](O)[C@H](O)[C@H]1O (stereo partly drawn),-0.173%
6,C[C@@H](CN1CC(=O)NC(=O)C1)N1CC(=O)NC(=O)C1,4.76% [at 35.3 µM]
7,Cc1ccsc1C(=CCCN1CCC[C@@H](C(=O)O)C1)c1sccc1C,0.0619% [at 35.3 µM]
8,CCOc1nc2cccc(C(=O)O)c2n1Cc1ccc(-c2ccccc2-c2nn[nH]n2)cc1,2.18% [at 35.3 µM]
9,CCCc1nc2c(C)cc(-c3nc4ccccc4n3C)cc2n1Cc1ccc(-c2ccccc2C(=O)O)cc1,-0.0267% [at 35.3 µM]
10,CCOCCOCCOC(C)=O,-1.35%
11,Cc1ccc(N(CC2=NCCN2)c2cccc(O)c2)cc1,-0.363% [at 35.3 µM]
12,COC(=O)c1ccccc1Cl,-0.972%
13,CNS(=O)(=O)Cc1ccc2[nH]cc(CCN(C)C)c2c1,8.62% [at 35.3 µM]
14,CCCCCCCCCC#N,-1.8%
15,CCOC(=O)CCCCCCCCC(=O)OCC,0.0226%
16,COc1cccc(O)c1,-3.58%

row,SMILES,activation
1,CC[C@H]1OC(=O)[C@H](C)[C@@H](O[C@H]2C[C@@](C)(OC)[C@@H](O)[C@H](C)O2)[C@H](C)[C@@H](O[C@@H]2O[C@H](C)C[C@H](N(C)C)[C@H]2O)[C@](C)(OC)C[C@@H](C)C(=O)[C@H](C)[C@@H](O)[C@]1(C)O,3.26%
2,CC1OCCC1=O (stereo not drawn),0.947%
3,O=[N+]([O-])c1cc(Cl)c(Cl)c(Cl)c1Cl,3.71%
4,ClC(Cl)(Br)Br,-1.57%
5,N[C@H]1CN(c2c(F)cc3c(=O)c(C(=O)O)cn(C4C[C@H]4F)c3c2Cl)CC12CC2 (stereo partly drawn),0.571% [at 35.3 µM]
6,CCC(=O)c1cccc(Cl)c1,-2.02%
7,CC(C)(C)NC[C@H](O)COc1cccc2c1CCCC2=O,0.0629% [at 35.3 µM]
8,CN(C)CCOC1=Cc2ccccc2Sc2ccc(Cl)cc21,17.8% [at 35.3 µM]
9,COc1cc2nc(Cl)nc(N)c2cc1OC,-1.22% [at 35.3 µM]
10,O=C1CCCc2c(O)cccc21,0.507% [at 35.3 µM]
11,C=CC(=O)O,-1.28% [at 35.3 µM]
12,Cc1c(C)c2c(c(C)c1O)CC[C@@](C)(CCC[C@H](C)CCC[C@H](C)CCCC(C)C)O2,2.45%
13,OC[C@@H](O)C(O)[C@@H](O)CO (stereo partly drawn),-2.98%
14,C[C@H](CCC(=O)O)[C@H]1CC[C@H]2[C@@H]3[C@H](O)C[C@@H]4C[C@H](O)CC[C@]4(C)[C@H]3C[C@H](O)[C@]12C,-0.0808% [at 35.3 µM]
15,CN(C)c1ccc(C(c2ccccc2)c2ccc(N(C)C)cc2)cc1,1.14%

# System: not listed separately
# Assay: G protein-coupled receptor (GPCR) small molecule agonists, calcium flux assay: HEK293 wild type cell line counter screen (AID 1920065)
# Details: HEK293 WT calcium flux, fluorescence, agonist mode; series mostly up to 57.6 µM; activation: at the top concentration
# In short: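 Following 18 h incubation at 37 C/5% CO2, plates got calcium dye for 1 h; compounds, ATP or DMSO were then pinned in and fluorescence followed kinetically (480/540 nm).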
row,SMILES,activation
1,CC(=O)c1ccc(Cl)c(Cl)c1Cl,-0.87%
2,O=C(O)CCC(=O)c1ccc(-c2ccccc2)cc1,0.482% [at 26.5 µM]
3,CCCCCCCCOC(C)=O,-0.444%
4,OCC(O)[C@@H](O)[C@H](O)[C@H](O)CO[C@H]1O[C@H](CO)[C@@H](O)[C@H](O)[C@H]1O (stereo partly drawn),0.578%
5,Cc1ccsc1C(=CCCN1CCC[C@@H](C(=O)O)C1)c1sccc1C,2.26% [at 26.5 µM]
6,CCCCCCCCCCC(=O)O,-0.2%
7,CCOc1nc2cccc(C(=O)O)c2n1Cc1ccc(-c2ccccc2-c2nn[nH]n2)cc1,0.038% [at 26.5 µM]
8,CO[Si](C)(OC)c1ccccc1,-0.0261%
9,Cc1ccc(N(CC2=NCCN2)c2cccc(O)c2)cc1,-1.1% [at 26.5 µM]
10,COC(=O)c1ccccc1Cl,-0.382%
11,CNS(=O)(=O)Cc1ccc2[nH]cc(CCN(C)C)c2c1,0.768% [at 26.5 µM]
12,CCCCCCCCCC#N,-1.42%
13,CC[C@H]1OC(=O)[C@H](C)[C@@H](O[C@H]2C[C@@](C)(OC)[C@@H](O)[C@H](C)O2)[C@H](C)[C@@H](O[C@@H]2O[C@H](C)C[C@H](N(C)C)[C@H]2O)[C@](C)(OC)C[C@@H](C)C(=O)[C@H](C)[C@@H](O)[C@]1(C)O,-0.113%
14,[O-][n+]1cccc(CO)c1,1.58% [at 26.5 µM]
15,CC1OCCC1=O (stereo not drawn),-0.117%
16,CC(C)=CCC/C(C)=C/CC/C(C)=C/CO,-0.924%
17,COCCOCC(OC)OC,0.59% [at 26.5 µM]
18,N[C@H]1CN(c2c(F)cc3c(=O)c(C(=O)O)cn(C4C[C@H]4F)c3c2Cl)CC12CC2 (stereo partly drawn),-0.0416% [at 26.5 µM]
19,CCC(=O)c1cccc(Cl)c1,-1.3%
20,CC(C)(C)NC[C@H](O)COc1cccc2c1CCCC2=O,0.737% [at 26.5 µM]
21,CN(C)CCOC1=Cc2ccccc2Sc2ccc(Cl)cc21,2.1% [at 26.5 µM]
22,COc1cc2nc(Cl)nc(N)c2cc1OC,1.17% [at 26.5 µM]
23,O=C1CCCc2c(O)cccc21,1.36% [at 26.5 µM]
24,C=CC(=O)O,-0.0269% [at 26.5 µM]
25,Cc1c(C)c2c(c(C)c1O)CC[C@@](C)(CCC[C@H](C)CCC[C@H](C)CCCC(C)C)O2,-0.18%
26,Cc1ccco1,0.0087%
27,CN(C)c1ccc(C(c2ccccc2)c2ccc(N(C)C)cc2)cc1,0.351%
28,CCCCOC(=O)C(C)Oc1ccc(Oc2ccc(C(F)(F)F)cn2)cc1 (stereo not drawn),1.37%
